For 6 compounds, inhibition results are on record in PubChem BioAssay AID492992 (Johns Hopkins Ion Channel Center, 2010).

Out of some 4,900 compounds screened, about 2,100 (43%) were called active. The set was probably picked from earlier hits. This is one part of a sample in which actives are shown more often than they occur.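 How the source made its calls: active means thallium signal inhibited by more than 5 SD of the compound-free buffer control wells, on both duplicate plates; inactive means the rest.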

Sequence of Potassium channel subfamily K member 9 (Homo sapiens) (Q9NPC2 whole entry, looked up): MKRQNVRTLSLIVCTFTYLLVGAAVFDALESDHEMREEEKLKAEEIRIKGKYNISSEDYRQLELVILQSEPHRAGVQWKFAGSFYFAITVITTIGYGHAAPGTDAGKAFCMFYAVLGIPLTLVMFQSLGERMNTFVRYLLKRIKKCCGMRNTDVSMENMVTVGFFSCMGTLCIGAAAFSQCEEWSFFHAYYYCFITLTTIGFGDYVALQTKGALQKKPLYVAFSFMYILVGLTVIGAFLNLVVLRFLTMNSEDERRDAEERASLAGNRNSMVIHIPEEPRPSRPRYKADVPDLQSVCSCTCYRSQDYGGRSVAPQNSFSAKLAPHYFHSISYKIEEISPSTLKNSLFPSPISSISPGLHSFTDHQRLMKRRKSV

This test addresses Potassium channel subfamily K member 9 (Homo sapiens) (UniProt Q9NPC2). The test can be described thus: KCNK9 potassium channel inhibitors, confirmation, HEK293 cells, thallium flux, duplicate (AID 492992).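 On inhibition: 0% = assay buffer control wells without compound.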 The conditions noted are these: FluxOR thallium flux fluorescence, at 10 µM; stronger effect = higher value.
With `CCCCCCN=C(CC)c1c(O)n(CCCC)c(=O)[nH]c1=O`, the inhibition was 46.5% (active).

As for `CCOC(=O)C1SC2(C(F)(F)C(F)F)CC1(O)c1c(c(OC)c3occc3c1OC)O2` (stereo unspecified), the inhibition is 23.5% (active).

As to `CC(C)n1c(=O)c(C=Nc2ccc(Br)cc2)c(O)n(Cc2ccco2)c1=O`, the inhibition result is “inactive”.

Consider `CC(C)(C)c1ccc(OC(=O)N2CCCCC2)cc1`, for which the inhibition result was “inactive”.

In the case of `CC(C)(C)c1ccc(CN2C(=O)CN=C(c3ccccc3)c3ccccc32)cc1`, the inhibition was 59% (active).

As for `CCCCCCCCCCCCn1ccc(=N)cc1`, the inhibition is 52.5% (active).
